Laboratory results as given in PubChem BioAssay AID504332 (National Center for Advancing Translational Sciences (NCATS), 2011).
Screen size: about 350,000 compounds; about 31,000 (8.9%) were called active. Another 15% or so got no clear call; they are omitted. Calls follow the shape of the dose curve; as a rule, active = well fitted inhibition curve with a large enough effect; inconclusive = small, poorly fitted or top-dose-only effect; inactive = no such curve, though single readings can be large or run the other way. The entries come from a sample that favours actives as a whole.

molecular target: Histone-lysine N-methyltransferase EHMT2 (Homo sapiens) (UniProt Q96KQ7); test: qHTS Assay for Inhibitors of Histone Lysine Methyltransferase G9a; settings: G9a H3K9 monomethylation, AlphaScreen, 2 h; series mostly up to 59 µM; activity, negative = inhibition: at the top concentration; also: nearly all actives have a fitted effect of over 75% in size
Sequence (Q96KQ7 913-1193 limits assumed): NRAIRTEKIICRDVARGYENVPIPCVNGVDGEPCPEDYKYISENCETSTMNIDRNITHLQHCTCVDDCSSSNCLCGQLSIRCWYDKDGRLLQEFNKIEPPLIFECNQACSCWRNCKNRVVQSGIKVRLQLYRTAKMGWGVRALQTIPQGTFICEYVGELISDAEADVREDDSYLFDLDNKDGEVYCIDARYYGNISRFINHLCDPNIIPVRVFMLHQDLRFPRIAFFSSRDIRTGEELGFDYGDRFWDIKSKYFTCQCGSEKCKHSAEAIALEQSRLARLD
Outline: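 AlphaScreen detection with an anti-monomethyl H3K9 antibody quantified product after a 2 h room-temperature reaction containing 500 nM biotinylated H3K9 peptide, 20 µM SAM and 20 nM enzyme, which had been preincubated 15 min with compound.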
% is scaled to controls: 0 for no effect and ±100 for the full control effect; potency is read from the fitted curve at half-maximal effect.

activity, negative = inhibition, inactive:
C/C(Cc1ccccc1)=N\NC(=O)CNC(=O)c1cccc(Br)c1 -2.2%
CCCn1ccc2c(OCC(=O)NCc3ccc(F)cc3)cccc2c1=O 0.876%
Cc1[nH]c2ccc(S(N)(=O)=O)cc2c1C -7.63%
CCc1nnc(SCc2c(F)cccc2Cl)c2cc3sccc3n12 3.16%
CCOc1ccc(N/C=C/C(=O)c2cc(OC)c(OC)c(OC)c2)cc1 -10.6% [at 0.501 µM]
CC(C)c1ccc(NC(=O)NC2CCCCC2)cc1 1.01%
CN(c1ccccc1)S(=O)(=O)c1ccc(C(=O)NCCc2ccccc2)cc1 -6.87%
Cc1ccc(C(=O)NNC(=O)c2ccc3c(c2)OCCO3)cc1 8.51% [at 2.33 µM]
Cc1cccc(Cn2c(=O)n(CCC(=O)NCCc3ccc(Cl)cc3)c(=O)c3sccc32)c1 -34.7%
Cc1ccc(Nc2c(-c3ccc(C)cc3)nc3cnccn23)cc1 -34.4%
COc1ccccc1N1CCN(CCN2C(=O)c3ccccc3C(C)(C)C2=O)CC1 4.6%
CC(=O)NC(Cc1ccccc1)C(=O)NC1CCN(c2ncccc2[N+](=O)[O-])CC1 (stereo not given) 12.9% [at 102 µM]
Cc1cc(Cl)c2oc(C(=O)N(C)C(C)c3ccccn3)c(C)c2c1 (stereo not given) 19.3% [at 102 µM]
CCC(C(=O)Nc1cccc(-c2nc3cccnc3s2)c1C)c1ccccc1 (stereo not given) 8.59%
COc1ccccc1-c1sc2ccccc2c1-c1ccc(Br)nc1 -0.161% [at 0.501 µM]
Cc1ccc(C)c(N2CCN(C(=O)C3CCC(CNS(=O)(=O)c4cccs4)CC3)CC2)c1 (stereo not given) -7.4%
O=C(Nc1ccccc1F)c1ccc(S(=O)(=O)N2CCCCCC2)cc1 62.1% [at 12.7 µM]
O=C(CN1C(=O)COc2ccc(Cl)cc21)Nc1ccc(N2CCOCC2)cc1 -10.1% [at 102 µM]
O=Cc1c(NCCCN2CCCC2=O)c2ccccc2[nH]c1=O 20.8% [at 102 µM]
C#CC(C)(CC)NC(=O)Cn1nnc(-c2ccc(OCc3c(F)cccc3Cl)cc2)n1 (stereo not given) -5.54%
N#Cc1nc(-c2cccc3ccccc23)oc1N 2.47% [at 2.33 µM]
CCCC(=O)Nc1ccc2oc(-c3ccc(O)c(Br)c3)nc2c1 -0.852%
CC(=O)Nc1ccc(SC[C@H](Cc2ccccc2)N2CC[C@@H](C)CCC2=O)cc1 -3.36% [at 0.501 µM]
COc1ccccc1C(=O)NCC(=O)OCC(=O)Nc1nnc(-c2ccccc2)o1 17.3% [at 12.7 µM]
Cc1ccc(C(c2sc3nc(C)nn3c2O)N2CCN(c3ccccc3)CC2)cc1 (stereo not given) 15.6% [at 12.7 µM]
CCCCNC(=O)CCn1c(=S)[nH]c2cc3c(cc2c1=O)OCO3 5.03% [at 0.0925 µM]
COc1ccc(NC(=O)c2sc3nc[nH]c(=O)c3c2C)cc1 8.43%
Cc1ccc(S(=O)(=O)N2CCN(C(=O)c3ccc(-n4cncn4)c([N+](=O)[O-])c3)CC2)cc1 -0.498% [at 12.7 µM]
CC(NC(=O)C1CCCN(S(=O)(=O)c2ccc(-n3cnnn3)cc2)C1)c1ccc(F)cc1 (stereo not given) 11.5% [at 102 µM]
O=C(/C=C/c1ccc(N2CCOCC2)cc1)c1ccccc1 96.9% [at 102 µM]
Cc1ccc2nc(-c3ccc(Br)cc3)cn2c1 -9% [at 102 µM]
C#CCOCCOCCOCCNc1nc(N2CCN(C(=O)CCCCCCCCCCNC(=O)[C@H]([C@@H](C)CC)n3cc(CCCCN=C(N)N)nn3)CC2)nc(N2CCN(C(=O)CCCCCCCCCCNC(=O)[C@H](CO)n3cc(CCCSC)nn3)CC2)n1 10.6% [at 2.33 µM]
COc1ccc(C)cc1NC(=O)CSc1ccc(Cl)cc1 68%
CS(=O)(=O)c1sc2nc(-c3ccccc3)cc(-c3ccccc3)c2c1N 6.2%
COc1cccc(NC(=O)CCNS(=O)(=O)c2ccc3c(c2)oc(=O)n3C)c1 1.31% [at 0.0925 µM]
O=C(NCCC1=CCCCC1)c1ccc(-n2cncn2)cc1 3.99% [at 12.7 µM]
C/C(=N/OC(=O)c1ccc(Br)cc1)c1ccc(C)cc1 20.4% [at 102 µM]
CCC(CC)COC(=O)C1=C(C)NC(=O)NC1c1ccc([N+](=O)[O-])cc1 (stereo not given) 24.1% [at 102 µM]
COc1ccc(CNC(=O)c2ccc3oc(C(C)C)nc3c2)cc1 12% [at 0.501 µM]
Cc1ccc(F)cc1S(=O)(=O)N1CCC(c2nc3ccccc3s2)CC1 31.1%
Brc1ccc(CSc2ccc(-c3ccco3)nn2)cc1 -9.49% [at 102 µM]
COc1ccc(NC(=O)CSc2nc3ncccc3[nH]2)c(OC)c1 5.44%
Cc1ccc(Cl)cc1NC(=O)/C(C#N)=C\c1cn(Cc2ccc(F)cc2)c2ccccc12 13.7%
Nc1c(N(CCCO)C(=O)C2CCCC2)c(=O)[nH]c(=O)n1Cc1ccccc1 -4.25%
CC1=C(c2ccc(F)cc2)S(=O)(=O)N=C1N1CCC(C(=O)NCCc2ccccc2C)CC1 0.174%
COc1ccccc1NC(=O)c1cc(C2CC2)nc2c1c(C)nn2-c1ccc(C)cc1 3.8%
COC(=O)c1scc(-c2ccc(C)cc2)c1S(=O)(=O)Nc1cc(Cl)c(OC)cc1OC -21%
CCOC(=O)Cn1c(CN(Cc2ccccc2)Cc2ccccc2)nc2c1c(=O)[nH]c(=O)n2C 37.9%
COc1ccc(CN(C)C(=O)CC(c2ccccc2)c2ccccc2)cc1 15.5%
O=C(c1cc2cc(F)ccc2[nH]1)N1CCN(c2ccc(F)cc2)CC1 -8.91% [at 102 µM]
O=C(Cn1cc(SCc2cccc(Cl)c2)c2ccccc21)N1CCCCC1 2.69%
CCc1c(C)sc(NC(=O)C2c3ccccc3Oc3ccccc32)c1C(=O)OC(C)C -6.06%
CSc1ccccc1C(=O)OCC(=O)N1CCN(C(C)=O)CC1 -3.84% [at 12.7 µM]
CCOc1ccc(N(C)S(=O)(=O)c2cc(-c3cnc(C)o3)ccc2OC)cc1 4.14%
CCCCC(=O)Nc1ccc2c(c1)OCCO2 -36.9%
CC(C)Cn1c(C2CC(=O)N(c3ccccc3Cl)C2)nc2ccccc21 (stereo not given) -0.0323%
COc1ccc(C(=O)NN2C(=O)C3C(c4ccccc4)C=CC(c4ccccc4)C3C2=O)cc1 (stereo not given) 17.1%
Cc1ccc(-n2c(SCC(=O)N3c4ccccc4Sc4ccccc43)nnc2-c2ccncc2)cc1 -5.41%
CCCCN(C)S(=O)(=O)c1ccc(C(=O)Nc2sc3c(c2C(N)=O)CC(C)(C)NC3(C)C)cc1 8.97%
COc1ccc(NC(=O)CSc2nc(N)c(-c3ccccc3)c(=O)[nH]2)cc1 -21.3%
COc1ccc(CCNC(=O)c2ccc3c(c2)nc(C)n3-c2ccc(Br)cc2)cc1OC -25.2%
COc1ccccc1N1CCN(c2ncnc3onc(-c4ccc(F)cc4)c23)CC1 -23%
S=C(Nc1ccc(Br)cc1Cl)NC1CCN(Cc2ccccc2)CC1 1.73% [at 102 µM]
O=C(Nc1nc2cc3c(cc2s1)OCCO3)c1cccc(S(=O)(=O)N2CCOCC2)c1 41.1% [at 102 µM]
CC(Nc1nc(C(F)(F)F)nc2ccccc12)c1cccs1 (stereo not given) 94.6% [at 102 µM]
COc1ccc(-c2csc3ncnc(N4CCN(S(=O)(=O)c5cccc(F)c5)CC4)c23)cc1 -11.1% [at 2.33 µM]
CCc1cccc(C)c1NS(=O)(=O)c1ccc(-c2cc(C)no2)s1 -1.34%
O=C(Nc1ccc(Br)cc1)c1ccc(Br)c(S(=O)(=O)NCc2ccccc2)c1 -2.54%
CCOCCCNC(=O)c1c(NC(=O)Cc2coc3c(C)c(C)ccc23)sc2c1CCC2 -3.27%
Cc1ccc(NC(=O)Cn2nnc3sc4c(c3c2=O)CCC(C)C4)cc1 (stereo not given) -5.2%
Cc1c(C(=O)NCc2ccccc2Br)oc2ccc3c(c12)C(=O)CC(C)(C)O3 -3.36%
Cc1cc2ccccc2n1CCNC(=O)c1ccc(F)cc1 -17.6%
CN(C)S(=O)(=O)c1ccc(C(=O)NCC2(N3CCOCC3)CCCCC2)cc1 0.405% [at 2.33 µM]
COc1ccc(CNC(=O)Cn2nnc(-c3ccc(S(C)(=O)=O)cc3)n2)cc1 -16.3%
CN(CC(=O)NCc1cccnc1)S(=O)(=O)c1cc(Cl)ccc1Cl -31.6% [at 102 µM]
COCC(=O)N1CCCC(C(=O)c2ccc(C(F)(F)F)cc2)C1 (stereo not given) -9.75% [at 102 µM]
COC(=O)c1cc(NC2c3ccccc3C(=O)N2c2ccc(Cl)cn2)cc(C(=O)OC)c1 (stereo not given) -10.9%
COCCCNc1nc2c(-c3cccc(C)c3)nnn2c2ccc(Cl)cc12 3.35% [at 0.501 µM]
O=c1[nH]c2cc(Br)ccc2n2cccc12 4.26%
Cc1c(-c2nsc(NC(=O)c3cccc(Cl)c3)n2)nnn1-c1ccccc1C(F)(F)F 13.6%
CC(=O)N(OCc1ccc(OC(C)C)c(Cl)c1)C(C)=O -0.368% [at 102 µM]

Potency, active:
CCN1C(=NCCc2cccnc2)N[C@@H](c2ccccc2)C(C(=O)OC)=C1C 44.7 µM
COc1cc(C2CC(=O)N3CN(Cc4ccccc4)CSC3=C2C#N)ccc1OCc1ccccc1 (stereo not given) 0.891 µM
Nc1ccc(-c2nnc(-c3ccc(-c4ccccc4)cc3)o2)cc1 7.08 µM
CCOCCCNCc1ccc(OCc2ccc(F)cc2)c(OC)c1 7.08 µM
Cn1c(CC2Sc3ccccc3NC2=O)nnc1SCC(=O)c1ccc(Cl)cc1 (stereo not given) 14.1 µM
CC(=O)c1sc(N2C(=O)c3oc4ccccc4c(=O)c3C2c2ccc(C)cc2)nc1C (stereo not given) 2 µM
COc1ccc(S(=O)(=O)/N=C2\C=C(NS(=O)(=O)c3ccccc3)C(=O)c3ccccc32)cc1 8.91 µM
CCOC(=O)N1CCN(C(=O)C2CCN(Cc3ccc(OC)cc3OC)CC2)CC1 7.94 µM
COC(=O)c1nc(NC(=O)c2ccc(C(C)(C)C)cc2)n[nH]1 31.6 µM
CCS(=O)(=O)Nc1cc(C(=O)OC)ccc1C(=O)OC 2.82 µM
Nc1ccc(N=Nc2ccccc2Cl)c(N)n1 28.2 µM
Cc1cc(N2C(=O)C(O)=C(C(=O)c3ccc(C)o3)C2c2ccc(OCc3ccccc3)cc2)no1 (stereo not given) 31.6 µM
COc1cccc(C2Nc3cccc4cccc(c34)N2)c1 20 µM
COc1ccc(Nc2cc(C(=O)NCCCN(C)c3ccccc3)c3ccccc3n2)c(OC)c1 7.94 µM
Cc1csc(NC(=O)NC2(C(F)(F)F)Oc3ccccc3O2)n1 2 µM
COCCCNCC(=O)Nc1sc(C)c(C)c1C(=O)OC 1 µM
O=C(O)CCc1nc2cc(Cl)ccc2n(Cc2ccccc2)c1=O 50.1 µM
Cc1cc(C)c2nc(-c3cccnc3)cc(C(=O)Nc3ccc(S(=O)(=O)Nc4onc(C)c4C)cc3)c2c1 50.1 µM
Cc1ccc(NC(=O)C(C)OC(=O)Cc2c[nH]c3ccccc23)cc1S(=O)(=O)N1CCOCC1 (stereo not given) 35.5 µM
